Consider four molecules from PubChem BioAssay (EPA / NIEHS).

The source made the active and inactive calls. How the source made its calls: active means hit-call score of the fitted dose curve at least 0.9, where 1 is the maximum; inactive means score below 0.9.

For orientation: AC50 means the concentration giving half of the maximal activity seen.

A short description of assay [1]: ATG_CRE_CIS: Attagene CIS-FACTORIAL HepG2 Assay for human cAMP Responsive Element (CRE) binding protein 3 (AID 2282926). As to conditions: HepG2 CRE cis-reporter, Attagene multiplexed mRNA; actives raise or lower the signal. The gist of the method:
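Liver-derived HepG2, transfected with a CRE-containing reporter panel, exposed 24 h; transcript levels sized and quantified by capillary electrophoresis of labelled amplicons; signal changes either way referenced to vehicle.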

The target in assay [2] is CCAAT/enhancer-binding protein beta (Homo sapiens) (UniProt P17676). As to the kind of experiment: ATG_C_EBP_CIS: Attagene CIS-FACTORIAL HepG2 Assay for human CCAAT/Enhancer Binding Protein (C/EBP) beta (AID 2282927). As to conditions: HepG2 Attagene cis-factorial transcription factor reporter; actives raise or lower the signal. The gist of the method:
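Following a 24 h incubation with test chemical, transfected HepG2 cells yielded RNA whose reporter transcripts were quantified by RT-PCR and fluorescent capillary electrophoresis, with DMSO serving as baseline for bidirectional fitting.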

Assay [3] deals with Aryl hydrocarbon receptor (Homo sapiens) (UniProt P35869). The assay can be described thus: ATG_Ahr_CIS: Attagene CIS-FACTORIAL HepG2 Assay for human Aryl Hydrocarbon Receptor (Ahr) (AID 2282930). As to conditions: HepG2 AhR cis-factorial reporter transcription; actives raise or lower the signal. The gist of the method: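 Values derive from bidirectional fitting against DMSO negative control. Underlying signal: cis-element reporter mRNA in transiently transfected HepG2, harvested 24 h post-dose and measured by RT-PCR plus capillary electrophoresis.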

The nature of assay [4]: ATG_AP_1_CIS: Attagene CIS-FACTORIAL HepG2 Assay for human Activator Protein 1 (AP-1) (AID 2282931). As to conditions: HepG2 Attagene cis-factorial AP-1 reporter mRNA; actives raise or lower the signal. The gist of the method: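 After 24 h incubation with test chemical, RNA from transfected HepG2 cells was reverse-transcribed, amplified, fluorescently labelled and digested before capillary electrophoresis. Reporters were driven by cis-regulatory promoters; activity fitted bidirectionally versus DMSO.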

The nature of assay [5]: ATG_BRE_CIS: Attagene CIS-FACTORIAL HepG2 Assay for human Bone Morphogenetic Protein (BMP) Response Element (BRE) (AID 2282933). As to conditions: HepG2 BMP response element reporter, Attagene transcription factor profiling; actives raise or lower the signal. Put shortly:
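HepG2 cells transiently transfected with CIS reporter units (endogenous TF activity, BMP response element), dosed 24 h. Reporter mRNA quantified by RT-PCR, fluorescent labelling and capillary electrophoresis; bidirectional fit vs DMSO baseline.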

Assay [6] in a line: ATG_E_Box_CIS: Attagene CIS-FACTORIAL HepG2 Assay for human Enhancer Box (E-box) (AID 2282936). As to conditions: HepG2 E-box cis-reporter transcription, actives raise or lower the signal. Put shortly: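 Endogenous transcription factor activity was sensed in human HepG2 liver cells through transfected cis-promoter reporter units. After 24 h of dosing, total RNA was reverse-transcribed and reporter cDNA resolved by capillary electrophoresis.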

The nature of assay [7]: ATG_M_19_CIS: Attagene CIS-FACTORIAL HepG2 Assay for M19 Transcription Factor (Internal Marker) (AID 2282939). As to conditions: HepG2 Attagene CIS-FACTORIAL M19 internal marker reporter; actives raise or lower the signal. Put shortly:
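HepG2 cells transiently transfected with cis-regulated multiplexed reporter units, dosed 24 h. Reporter mRNA quantified by RT-PCR and capillary electrophoresis; internal background marker fitted bidirectionally versus DMSO.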

The nature of assay [8]: ATG_GLI_CIS: Attagene CIS-FACTORIAL HepG2 Assay for human Zinc Finger Protein GLI1 (AID 2282945). As to conditions: HepG2, Attagene cis-factorial reporter mRNA, GLI element; actives raise or lower the signal. The gist of the method:
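HepG2 cells transiently transfected with cis-promoter multiplexed reporter units report endogenous transcription factor activity. After 24 h chemical exposure, reporter mRNA was quantified by RT-PCR, 6-FAM labelling, HpaI digestion and capillary electrophoresis, with bidirectional fitting against DMSO.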

For assay [9], the target named is Hypoxia-inducible factor 1-alpha (Homo sapiens) (UniProt Q16665). As to the kind of experiment: ATG_HIF1a_CIS: Attagene CIS-FACTORIAL HepG2 Assay for human Hypoxia Inducible Factor 1 (HIF1A) (AID 2282951). As to conditions: HepG2 Attagene cis-factorial HIF1a reporter transcription; actives raise or lower the signal. The gist of the method:
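Endogenous-TF cis reporter readout, human HepG2 cells, 24 h incubation; mRNA detected via RT-PCR and capillary electrophoresis fluorescence; DMSO-normalised bidirectional fitting.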

For assay [10], the target named is Hepatocyte nuclear factor 6 (Homo sapiens) (UniProt Q9UBC0). The assay can be described thus: ATG_HNF6_CIS: Attagene CIS-FACTORIAL HepG2 Assay for human Hepatocyte Nuclear Factor 6 (HNF6) (AID 2282952). As to conditions: HepG2 Attagene cis-factorial HNF6 reporter transcription; actives raise or lower the signal. Put shortly:
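Twenty-four-hour chemical treatment of reporter-transfected HepG2 cells precedes RNA isolation, DNase-treated reverse transcription and PCR of reporter sequences. Labelled fragments are sized by capillary electrophoresis and fitted bidirectionally versus DMSO.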

Assay [11] concerns the target Heat shock factor protein 1 (Homo sapiens) (UniProt Q00613). The assay can be described thus: ATG_HSE_CIS: Attagene CIS-FACTORIAL HepG2 Assay for human Heat Shock Transcription Factor 1 (HSE) (AID 2282953). As to conditions: HepG2 HSE cis-reporter, Attagene RNA transcription; actives raise or lower the signal. The gist of the method:
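HepG2 cells transfected with cis-promoter reporter units sensing endogenous transcription factor activity; reporter mRNA quantified 24 h post-dose by RT-PCR and capillary electrophoresis of 6-FAM-labelled products. Bidirectional fitting against DMSO.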

A short description of assay [12]: ATG_VDRE_CIS: Attagene CIS-FACTORIAL HepG2 Assay for human Vitamin D Receptor Element (VDRE) (AID 2282968). As to conditions: HepG2 VDRE cis-reporter transcription, actives raise or lower the signal. Put shortly: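 Steps: transfect HepG2 with multiple reporter transcription units; dose chemicals 24 h; isolate RNA; RT-PCR; label with 6-FAM primer extension; HpaI digest; capillary electrophoresis. Curves fitted both directions against DMSO.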

Assay [13] has as its target X-box-binding protein 1 (Homo sapiens) (UniProt P17861). As to the kind of experiment: ATG_Xbp1_CIS: Attagene CIS-FACTORIAL HepG2 Assay for human X-box Binding Protein 1 (XBP1) (AID 2282972). As to conditions: HepG2 XBP1 cis-element reporter, Attagene multiplex; actives raise or lower the signal. The gist of the method: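 Changes in reporter transcript abundance, read by RT-PCR and capillary electrophoresis, reflect endogenous transcription factor activity. Transfected HepG2 cells received compound for 24 hours; DMSO defined baseline for bidirectional analysis.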

Assay [14] has as its target Nuclear respiratory factor 1 (Homo sapiens) (UniProt Q16656). As to the kind of experiment: ATG_NRF1_CIS: Attagene CIS-FACTORIAL HepG2 Assay for human Nuclear Respiratory Factor 1 (NRF1) Orphan Gene (AID 2282987). As to conditions: HepG2 NRF1 cis-element reporter, Attagene multiplex; actives raise or lower the signal. The gist of the method:
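Endogenous factor activity was captured via cis-element-driven reporter transcripts in HepG2 cells. Following 24 h chemical treatment, transcripts were quantified by RT-PCR and capillary electrophoresis.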

For assay [15], the target named is Myc proto-oncogene protein (Homo sapiens) (UniProt P01106). The assay can be described thus: ATG_Myc_CIS: Attagene CIS-FACTORIAL HepG2 Assay for human Myelocytomatosis (Myc) Proto-Oncogene Transcription Factor (AID 2282990). As to conditions: HepG2, Attagene cis-reporter transcription factor activity; actives raise or lower the signal. The gist of the method:
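Multiplexed cis-reporter transcription in HepG2 cells after 24 h chemical treatment. Reporter mRNA measured by RT-PCR and capillary electrophoresis fluorescence; activity fitted bidirectionally against DMSO control.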

The nature of assay [16]: ATG_NRF2_ARE_CIS: Attagene CIS-FACTORIAL HepG2 Assay for human Nuclear Factor Erythroid 2 Related Factor 2 (NFR2) response to Antioxidant Response Elements (ARE) (AID 2282992). As to conditions: HepG2 Attagene ARE/NRF2 reporter, transcription factor activity; actives raise or lower the signal. The gist of the method: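 Using transiently transfected HepG2 cells exposed for 24 h, reporter mRNA levels were determined by RT-PCR with fluorescent primer extension and capillary electrophoresis, analysed for gain or loss of signal against DMSO.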

Assay [17] is described as follows: ATG_Oct_MLP_CIS: Attagene CIS-FACTORIAL HepG2 Assay for human Octamer-Binding Transcription Factor (Oct) (AID 2282993). As to conditions: HepG2 Attagene cis-factorial Oct reporter, mRNA; actives raise or lower the signal. The gist of the method: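 HepG2 cells transiently transfected with cis-element-driven reporter transcription units (endogenous TF activity); 24 h compound exposure. Reporter mRNA quantified by RT-PCR, 6-FAM labelling, HpaI digestion and capillary electrophoresis; bidirectional fit versus DMSO baseline.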

In assay [18] the target is Cellular tumor antigen p53 (Homo sapiens) (UniProt P04637). The assay can be described thus: ATG_p53_CIS: Attagene CIS-FACTORIAL HepG2 Assay for human p53 Transcription Factor (AID 2282994). As to conditions: HepG2 p53 cis-element reporter, Attagene mRNA; actives raise or lower the signal. Put shortly:
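In HepG2 cells, reporter transcription units under cis-regulatory promoters were transiently introduced. Following 24 h treatment, RNA was processed to labelled, digested cDNA fragments read by capillary electrophoresis; fitting was bidirectional versus DMSO.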

A short description of assay [19]: ATG_M_06_CIS: Attagene CIS-FACTORIAL HepG2 Assay for M06 Transcription Factor (Internal Marker) (AID 2282950). As to conditions: HepG2 Attagene CIS-FACTORIAL M06 internal marker reporter; actives raise or lower the signal. The gist of the method:
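Internal background marker within multiplexed cis-reporter HepG2 system. Cells transiently transfected, dosed 24 h; reporter mRNA measured by RT-PCR, HpaI digestion and capillary electrophoresis. Bidirectional fit relative to DMSO.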

A short description of assay [20]: ATG_TA_CIS: Attagene CIS-FACTORIAL HepG2 Assay for human TA Basal Promoter (AID 2282964). As to conditions: HepG2 Attagene CIS-factorial TA basal promoter reporter; actives raise or lower the signal. The gist of the method: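 HepG2 cells transiently transfected with multiple reporter units under cis promoter elements, reporting endogenous transcription factor activity; this endpoint tracks the TA basal promoter as background control. Reporter mRNA after 24 h dosing measured by RT-PCR/capillary electrophoresis; bidirectional fits versus DMSO.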

Chain of CCAAT/enhancer-binding protein beta (Homo sapiens) (P17676 whole entry, looked up): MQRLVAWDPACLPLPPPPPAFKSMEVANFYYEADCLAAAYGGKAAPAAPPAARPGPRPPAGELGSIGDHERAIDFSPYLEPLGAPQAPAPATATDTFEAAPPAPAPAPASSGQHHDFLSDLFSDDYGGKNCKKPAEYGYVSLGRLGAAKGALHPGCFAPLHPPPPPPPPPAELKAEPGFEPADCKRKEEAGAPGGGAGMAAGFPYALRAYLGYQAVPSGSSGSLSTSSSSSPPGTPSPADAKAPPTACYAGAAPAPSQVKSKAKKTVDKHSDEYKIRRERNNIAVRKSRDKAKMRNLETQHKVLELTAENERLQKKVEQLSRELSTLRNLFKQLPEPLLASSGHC
Chain of Hepatocyte nuclear factor 6 (Homo sapiens) (Q9UBC0 whole entry, looked up, the tested form may be a part): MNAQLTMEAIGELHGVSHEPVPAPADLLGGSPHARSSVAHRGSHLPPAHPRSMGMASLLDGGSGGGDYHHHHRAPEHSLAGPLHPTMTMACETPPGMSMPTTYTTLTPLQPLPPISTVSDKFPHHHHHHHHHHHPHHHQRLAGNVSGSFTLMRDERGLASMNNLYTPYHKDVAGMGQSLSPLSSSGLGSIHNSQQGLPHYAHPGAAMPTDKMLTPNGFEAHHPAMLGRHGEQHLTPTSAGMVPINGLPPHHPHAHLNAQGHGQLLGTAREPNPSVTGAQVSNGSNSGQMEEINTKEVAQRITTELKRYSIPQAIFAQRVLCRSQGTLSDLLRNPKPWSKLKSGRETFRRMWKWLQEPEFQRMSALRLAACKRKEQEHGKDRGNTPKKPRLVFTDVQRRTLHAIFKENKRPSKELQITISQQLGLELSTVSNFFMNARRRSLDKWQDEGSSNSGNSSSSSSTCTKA
Chain of Hypoxia-inducible factor 1-alpha (Homo sapiens) (Q16665 whole entry, looked up): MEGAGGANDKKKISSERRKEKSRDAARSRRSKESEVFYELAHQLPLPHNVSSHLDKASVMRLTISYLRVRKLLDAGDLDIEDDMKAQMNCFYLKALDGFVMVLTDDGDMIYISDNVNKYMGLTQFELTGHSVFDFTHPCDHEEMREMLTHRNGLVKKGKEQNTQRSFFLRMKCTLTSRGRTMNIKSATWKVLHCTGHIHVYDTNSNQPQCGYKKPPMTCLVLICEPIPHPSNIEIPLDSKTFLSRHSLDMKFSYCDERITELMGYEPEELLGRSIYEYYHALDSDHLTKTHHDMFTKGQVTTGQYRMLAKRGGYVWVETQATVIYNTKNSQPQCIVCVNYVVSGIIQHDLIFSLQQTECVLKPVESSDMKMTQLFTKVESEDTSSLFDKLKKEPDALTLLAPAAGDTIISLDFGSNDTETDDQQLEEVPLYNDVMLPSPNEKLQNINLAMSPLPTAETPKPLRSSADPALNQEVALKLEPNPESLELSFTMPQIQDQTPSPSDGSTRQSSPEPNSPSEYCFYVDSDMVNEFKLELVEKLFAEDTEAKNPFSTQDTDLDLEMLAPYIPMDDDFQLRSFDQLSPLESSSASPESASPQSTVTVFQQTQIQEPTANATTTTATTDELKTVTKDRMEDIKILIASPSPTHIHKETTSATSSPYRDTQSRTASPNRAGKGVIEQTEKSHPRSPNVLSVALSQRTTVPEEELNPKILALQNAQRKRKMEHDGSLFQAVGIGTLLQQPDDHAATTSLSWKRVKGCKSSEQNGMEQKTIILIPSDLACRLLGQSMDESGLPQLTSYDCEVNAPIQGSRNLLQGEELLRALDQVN
Chain of Heat shock factor protein 1 (Homo sapiens) (Q00613 whole entry, looked up): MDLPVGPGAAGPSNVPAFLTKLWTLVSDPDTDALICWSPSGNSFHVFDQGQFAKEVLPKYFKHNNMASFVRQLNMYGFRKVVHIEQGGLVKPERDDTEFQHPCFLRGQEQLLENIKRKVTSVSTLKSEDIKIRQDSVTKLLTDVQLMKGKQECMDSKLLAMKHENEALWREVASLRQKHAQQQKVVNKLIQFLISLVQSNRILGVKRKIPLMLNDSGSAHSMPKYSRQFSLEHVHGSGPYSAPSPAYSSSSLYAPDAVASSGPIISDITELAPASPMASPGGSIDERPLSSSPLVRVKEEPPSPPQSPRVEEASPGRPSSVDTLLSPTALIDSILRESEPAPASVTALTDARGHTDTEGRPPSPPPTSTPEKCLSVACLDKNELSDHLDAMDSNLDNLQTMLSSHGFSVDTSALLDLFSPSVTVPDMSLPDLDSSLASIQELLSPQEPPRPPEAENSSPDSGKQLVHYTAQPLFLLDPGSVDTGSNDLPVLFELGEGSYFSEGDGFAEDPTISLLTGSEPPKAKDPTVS
Chain of Myc proto-oncogene protein (Homo sapiens) (P01106 whole entry, looked up): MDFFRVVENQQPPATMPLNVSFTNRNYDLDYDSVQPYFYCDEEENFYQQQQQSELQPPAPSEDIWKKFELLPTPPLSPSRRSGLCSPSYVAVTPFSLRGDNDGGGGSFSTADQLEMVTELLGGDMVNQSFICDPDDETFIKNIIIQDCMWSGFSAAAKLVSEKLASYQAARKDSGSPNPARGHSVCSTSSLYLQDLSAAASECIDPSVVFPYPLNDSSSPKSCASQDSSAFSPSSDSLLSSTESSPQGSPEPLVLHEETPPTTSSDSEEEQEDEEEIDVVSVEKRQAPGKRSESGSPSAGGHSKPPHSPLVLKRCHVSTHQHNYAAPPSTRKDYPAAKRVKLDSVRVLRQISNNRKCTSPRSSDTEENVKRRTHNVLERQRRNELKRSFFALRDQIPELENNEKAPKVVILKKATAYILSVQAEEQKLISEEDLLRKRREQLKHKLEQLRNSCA
Chain of X-box-binding protein 1 (Homo sapiens) (P17861 whole entry, looked up): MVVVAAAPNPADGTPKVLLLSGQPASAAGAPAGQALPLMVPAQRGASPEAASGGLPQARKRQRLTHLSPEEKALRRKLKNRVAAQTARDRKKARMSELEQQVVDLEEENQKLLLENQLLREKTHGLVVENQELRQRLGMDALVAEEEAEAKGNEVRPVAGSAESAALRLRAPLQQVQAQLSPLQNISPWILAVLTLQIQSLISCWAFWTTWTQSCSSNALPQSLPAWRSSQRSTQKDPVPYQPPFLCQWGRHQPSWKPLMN
Chain of Aryl hydrocarbon receptor (Homo sapiens) (P35869 whole entry, looked up): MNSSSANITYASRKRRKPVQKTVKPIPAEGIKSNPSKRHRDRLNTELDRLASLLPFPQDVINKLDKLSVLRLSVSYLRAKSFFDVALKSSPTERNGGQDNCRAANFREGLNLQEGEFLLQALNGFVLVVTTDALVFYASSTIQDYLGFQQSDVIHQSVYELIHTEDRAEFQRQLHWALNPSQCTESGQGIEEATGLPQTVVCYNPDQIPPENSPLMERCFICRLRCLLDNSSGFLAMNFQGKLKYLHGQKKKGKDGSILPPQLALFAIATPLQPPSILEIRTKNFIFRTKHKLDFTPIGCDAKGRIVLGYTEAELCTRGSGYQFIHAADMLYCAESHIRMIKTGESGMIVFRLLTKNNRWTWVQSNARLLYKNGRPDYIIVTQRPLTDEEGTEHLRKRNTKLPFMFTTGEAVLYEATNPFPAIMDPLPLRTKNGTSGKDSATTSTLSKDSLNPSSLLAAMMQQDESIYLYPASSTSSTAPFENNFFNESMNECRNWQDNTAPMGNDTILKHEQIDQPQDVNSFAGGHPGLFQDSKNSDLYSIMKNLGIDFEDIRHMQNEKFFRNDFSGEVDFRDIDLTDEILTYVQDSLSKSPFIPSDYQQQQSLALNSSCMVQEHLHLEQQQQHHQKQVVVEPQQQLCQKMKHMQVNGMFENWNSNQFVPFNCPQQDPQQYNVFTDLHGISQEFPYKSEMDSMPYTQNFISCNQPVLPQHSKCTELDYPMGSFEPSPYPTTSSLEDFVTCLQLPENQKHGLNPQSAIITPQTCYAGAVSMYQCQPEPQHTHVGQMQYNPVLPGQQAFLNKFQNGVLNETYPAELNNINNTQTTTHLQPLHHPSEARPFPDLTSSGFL
Chain of Cellular tumor antigen p53 (Homo sapiens) (P04637 whole entry, looked up, the tested form may be a part): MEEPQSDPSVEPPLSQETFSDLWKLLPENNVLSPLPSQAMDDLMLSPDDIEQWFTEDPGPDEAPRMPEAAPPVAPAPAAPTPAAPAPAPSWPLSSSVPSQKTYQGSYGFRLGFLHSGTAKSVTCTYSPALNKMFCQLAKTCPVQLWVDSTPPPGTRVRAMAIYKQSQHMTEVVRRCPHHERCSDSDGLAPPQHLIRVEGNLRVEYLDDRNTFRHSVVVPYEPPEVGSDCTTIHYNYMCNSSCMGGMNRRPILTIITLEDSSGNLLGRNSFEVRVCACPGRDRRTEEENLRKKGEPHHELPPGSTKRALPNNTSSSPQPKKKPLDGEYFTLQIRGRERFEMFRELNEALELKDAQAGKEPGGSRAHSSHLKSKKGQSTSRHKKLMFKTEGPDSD
Chain of Nuclear respiratory factor 1 (Homo sapiens) (Q16656 whole entry, looked up): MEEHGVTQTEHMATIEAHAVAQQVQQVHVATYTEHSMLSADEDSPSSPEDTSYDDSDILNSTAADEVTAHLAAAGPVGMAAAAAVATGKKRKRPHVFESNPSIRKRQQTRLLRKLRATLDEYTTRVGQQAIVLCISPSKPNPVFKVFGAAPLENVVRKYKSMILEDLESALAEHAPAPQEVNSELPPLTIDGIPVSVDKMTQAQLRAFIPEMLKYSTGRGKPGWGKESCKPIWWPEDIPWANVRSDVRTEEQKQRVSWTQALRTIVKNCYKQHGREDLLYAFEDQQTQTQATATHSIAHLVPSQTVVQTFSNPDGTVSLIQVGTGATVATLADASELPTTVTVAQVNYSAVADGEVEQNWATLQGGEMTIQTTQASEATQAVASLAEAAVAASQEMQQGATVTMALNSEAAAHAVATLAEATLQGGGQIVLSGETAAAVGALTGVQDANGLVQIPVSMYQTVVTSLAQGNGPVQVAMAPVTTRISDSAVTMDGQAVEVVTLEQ

Consider `CC(C)CCCCCCCOP(=O)(Oc1ccccc1)Oc1ccccc1`, for which the call in [1], in assay [2], in assay [3], in [5], in assay [6] and in assay [7] was inactive. The molecule was called inactive in assay [8], in [9], in assay [10], in assay [11], in [13] and in assay [14]. Besides, the molecule was called inactive in assay [15], in assay [17] and in [18]. Moreover, the values for the AC50 in assay [4], in [12] and in assay [16] were 33.3 µM (active), 1.66 µM (active) and 19.5 µM (active), respectively.
In the case of `CCCCCCC1CCOC1=O` (centres undefined), the outcome in [1], in assay [2], in assay [3], in [4], in [5] and in [7] was inactive. The call in assay [8], in [19], in assay [9], in [10], in assay [11] and in assay [20] was inactive. Moreover, the call in [12], in assay [13], in assay [14], in assay [15], in [16] and in [17] was inactive. For the same molecule, the call in assay [18] was inactive.
`CCC(C)(C)O`: the molecule was classed as inactive in assay [1], in assay [2], in assay [3], in assay [4], in [5] and in assay [6]. The molecule was called inactive in assay [7], in [19], in assay [9], in [10], in [11] and in [20]. The molecule was called inactive in [12], in [13], in [15], in assay [16] and in [17].
With `O=P1(NCCCl)OCCCN1CCCl` (centres undefined), the molecule was called inactive in assay [1], in assay [2], in [3], in assay [4], in assay [5] and in [6]. Also, the result in [8], in [19], in assay [9], in assay [10], in [11] and in assay [13] was inactive. In addition, the result in [15], in assay [16] and in assay [17] was inactive.
